Pemphigus Ab inh: human desmoglein-3 autoantibody binding inhibition | hit rate 0.48% among 310,000 | binding (percent of control), % at 10 µM | DSG3-coupled beads, scFv-anti-DSG3-GFP binding, flow cytometry; active compounds read low;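 active = binding more than 3 SD below its plate's average and above zero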;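 also: hits lower antibody fragment binding to DSG3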
MPTP inh: permeability transition pore inhibition; inhibition, % at 10 µM; isolated mouse mitochondria, Ca2+ swelling absorbance, 30 min; hit rate 1.4% among 360,000;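 active = inhibition of 50% or more, scaled per plate between neutral and stimulator controls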;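 also: 0% = DMSO wells given calcium and 100% = 1 mM EGTA wells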
rCAG binder: molecules binding r(CAG) RNA repeats. hit rate 1.3% among 370,000. r(CAG) RNA repeat, TO-PRO-1 dye displacement fluorescence. inhibition, % at 3 µM;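 active = inhibition above the plate cutoff, the mean of all test compounds on that plate plus 3 SD, cut at about 35% in these data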;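 also: 0% = DMSO alone and 100% = 100 µM mitoxantrone as full dye displacement; higher means more dye released from RNA so lower well fluorescence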
ADAM17 inh: inhibitors of human ADAM17 | recombinant ADAM17, EDANS/DABCYL FRET peptide cleavage | inhibition, % at 6.95 µM | hit rate 0.83% among 370,000 | AID 720648;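 active = inhibition above the mean of compounds lying between control limits plus 3 SD, set per campaign, cut at about 8.5% in these data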;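 also: 0% = DMSO-only wells as the low control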
Target sequence (P78536 215-824 limits assumed): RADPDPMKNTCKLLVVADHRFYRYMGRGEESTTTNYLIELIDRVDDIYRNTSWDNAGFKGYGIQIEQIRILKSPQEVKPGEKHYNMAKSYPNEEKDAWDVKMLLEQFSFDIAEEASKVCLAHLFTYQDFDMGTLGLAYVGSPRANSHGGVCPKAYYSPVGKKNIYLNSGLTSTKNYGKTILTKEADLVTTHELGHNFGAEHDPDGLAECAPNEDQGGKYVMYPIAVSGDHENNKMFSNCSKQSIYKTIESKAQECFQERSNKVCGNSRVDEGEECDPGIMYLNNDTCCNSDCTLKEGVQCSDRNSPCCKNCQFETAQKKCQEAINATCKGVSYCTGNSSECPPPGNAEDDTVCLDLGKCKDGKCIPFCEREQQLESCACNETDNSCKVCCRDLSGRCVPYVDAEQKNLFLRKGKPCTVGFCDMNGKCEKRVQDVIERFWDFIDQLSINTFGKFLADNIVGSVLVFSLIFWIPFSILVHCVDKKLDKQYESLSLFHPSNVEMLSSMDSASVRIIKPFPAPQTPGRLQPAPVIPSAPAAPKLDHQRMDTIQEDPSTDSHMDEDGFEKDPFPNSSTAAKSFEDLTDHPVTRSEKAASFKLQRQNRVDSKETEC
KLK7 zymogen act: activates the human kallikrein-7 zymogen; purified proKLK7, EDANS-DABCYL substrate fluorescence; 100% is mature enzyme control, 0% vehicle; activation, % at 7 µM; hit rate 0.9% among 370,000; AID 652039;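 active = activation above the mean of all tested compounds plus 3 SD, computed per campaign excluding outliers beyond control limits, cut at about 13% in these data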
ADAM10 inh: inhibits human ADAM10. inhibition, % at 7 µM. recombinant ADAM10, EDANS/DABCYL FRET peptide cleavage, 3 h. hit rate 0.62% among 370,000. O14672;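 active = inhibition above a per-campaign cutoff equal to the mean of compounds falling between control-based bounds plus 3 SD, cut at about 20% in these data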;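 also: 0% = DMSO wells while the 100% control is not disclosed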
MPTP counter: membrane potential counter-screen of mitochondrial pore inhibitors | hit rate 78% among 5,000 | isolated mitochondria, Rhodamine 123 fluorescence | shares compounds with MPTP inh | AID 624504 | inhibition, % at 10 µM; in the data active = inhibition above about 22%;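 also: 0% = DMSO vehicle and 100% = positive control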
MPTP swell DR: dose response confirmation of mitochondrial permeability transition pore inhibitors; shares compounds with MPTP inh; isolated mitochondria swelling, absorbance; IC50, µM; hit rate 58% among 780; in the data active = IC50 below about 20 µM
MPTP cs DR: active in counter-screen for permeability transition pore inhibitors; shares compounds with MPTP inh; isolated mitochondria counterscreen, fluorescence read-out; IC50, µM; hit rate 49% among 780; in the data active = IC50 below about 80 µM
* = called active by the depositor; i = inactive; ? = inconclusive; . = no result given; ! = not active in a repeat. Shown are actives, neighbours in structure and some others; about 4.7% of the full set was active somewhere.

SMILES	Pemphigus Ab inh	MPTP inh	rCAG binder	ADAM17 inh	KLK7 zymogen act	ADAM10 inh	MPTP counter	others
Cc1cccc(N(C)S(=O)(=O)c2ccc3[nH]cc(C(=O)N4CCOCC4)c(=O)c3c2)c1	119	1	4	-15	-10	-50	.
CC(C)(C)c1nn(-c2ccccc2)c2nc(Cl)c(C=O)cc12	122	0	.	.	.	.	.
CCCc1cc(C(=O)Nc2cc(C)ccc2O)no1	?	-2	6	0	1	-5	.
CCc1ccccc1N(C)S(=O)(=O)c1ccc2[nH]cc(C(=O)N3CCc4ccccc43)c(=O)c2c1	104	64*	33	7	-1	9	63*
Cc1cc(NC(=O)Nc2cccc(C(F)(F)F)c2)n(C)n1	87	72*	5	-1	1	5	77*
Nc1ccn([C@@H]2O[C@H](C(=O)N[C@H](Cc3ccccc3)C(=O)N3CCC(F)(F)CC3)[C@@H](O)[C@H]2O)c(=O)n1	.	.	1	0	1	-9	.
O=C(N/N=C/c1c(O)ccc2ccccc12)c1cccc(C(F)(F)F)c1	99	99*	12	0	-1	-6	42*
Cc1ccc(-c2nc3c4ccccc4ccn3c2Cc2ccccc2C(F)(F)F)cc1	.	4	5	-4	-2	-17	.
COCCN1Cc2cc(C(=O)OC)c3c(c2C1=O)c1cc(F)ccc1n3S(=O)(=O)c1cccc(C)c1	.	.	5	-1	-1	-7	.
O=[N+]([O-])c1ccc(Nc2c3ccccc3nc3ccccc23)cc1	98	80*	8	-427	9	i	77*
Cc1ccc(NC(=S)NCCSc2ccc(Cl)cc2)c(C)c1	.	81*	0	5	0	11	87*
O=C(Nc1ccc(F)cc1)Nc1ccc(N2CCCC2)c(S(=O)(=O)Nc2ccccc2Cl)c1	.	100*	37*	-7	-3	-32	61*
O=C(NCC1CC1)c1cc2c(c(-c3cccc(-c4ccccc4F)c3)n1)[C@H](CCO)N(C(=O)CC1CC1)C2	.	-2	9	5	0	0	.
Cc1ccc2cc3cc(C(=O)N4CC(C)CC(C)C4)oc3nc2c1 (centres undefined)	98	1	-1	-1	1	-17	.
COc1ccc(CNCc2cccc3ccccc23)cc1	115	3	0	-7	0	4	.
Cc1c(NC(=O)CSc2nnc(C(C)N(C)C)n2-c2ccccc2)c(=O)n(-c2ccccc2)n1C (centres undefined)	103	0	0	-2	1	-12	.
OCCN1CCN(C(=S)Nc2cccc(C(F)(F)F)c2)CC1	92	94*!	0	-3	0	-21	82*
COc1ccc(S(=O)(=O)Nc2ccccc2-c2nnn(CC(=O)Nc3ccccc3OC)n2)cc1	134	13	5	4	1	1	.
CN(C)CCN(C(=O)C1CCN(S(=O)(=O)c2cccs2)CC1)c1nc2ccc(F)cc2s1	99	12	-10	-1	0	-11	.
Cc1ccc(-c2c(C(=O)O)c(C(=O)O)c3n2CSC3)cc1	105	0	7	-5	0	-5	.
Cc1ccc(OCCNS(=O)(=O)c2ccc(N3CCCC3=O)cc2)cc1C	105	104*	0	0	0	13	92*
Nc1c(-c2ccccc2)cnn1-c1cccc(C(F)(F)F)c1	100	0	0	0	0	4	.
N/C(=N\OC(=O)COc1ccc2ccccc2c1)c1cccnc1	102	61*	-3	5	-1	6	84*
NC(=O)Cn1cc(/C=N\NS(=O)(=O)c2ccc(Cl)cc2)c2ccccc21	117	1	24	1	0	0	.
COCC1CCCCN1C(=O)c1cc(COc2ccc3ncccc3c2)on1 (centres undefined)	119	100*	-5	-5	0	-20	101*
SMILES	Pemphigus Ab inh	MPTP inh	rCAG binder	ADAM17 inh	KLK7 zymogen act	ADAM10 inh	MPTP counter	others
CN(C)CCCNC(=O)CCc1nc2ccccc2c(=O)[nH]1	80	74*	2	1	0	3	6	MPTP swell DR=>100;MPTP cs DR=>80
O=C1c2ccccc2-c2cccc(NS(=O)(=O)c3ccc(C(F)(F)F)cc3)c21	91	64*	6	1	0	-7	38*
COc1ccccc1C(=O)NNC(=S)NC(=O)c1sc2ccccc2c1Cl	85	98*	4	0	0	9	-11
Oc1c(C=C2N=c3ccccc3=N2)sc(=S)n1-c1ccccc1	89	4	3	-1	0	-4	.
Cc1ccc(C2NC(=O)c3n[nH]c(C(C)C)c32)cc1 (centres undefined)	.	.	3	3	0	-1	.
Cc1[nH]c2ccccc2c1C1=CC(=O)C=CC1=O	65*	52*	25	3	1	-1	4
Cc1ccc(OC(F)F)c(NC(=O)Nc2cccc(C(F)(F)F)c2)c1	93	96*	.	.	.	.	73*
CC1(C)CC(=O)C2=C(C1)N=C1c3ccccc3C(=O)C1C2c1ccc(Cl)cc1 (centres undefined)	84	98*	2	-1	0	12	4
O=S(=O)(Nc1nccs1)c1cnc(Cl)c(Br)c1	104	4	9	-2	0	-1	.
C=CCn1c(SCC2CCCCO2)nc2sc(CC)cc2c1=O (centres undefined)	99	54*	-7	-5	1	-3	22*
CCOc1ccc(-c2csc(NC(=O)CSC3=NC(=O)CN3C(C)=O)n2)c2ccccc12	115	0	2	5	0	3	.
Cc1ccccc1OCCC(=O)Nc1cccc(S(=O)(=O)Nc2ccccc2Cl)c1	115	77*	31	6	-1	18	75*
O=C(Nc1nc(-c2cc(Cl)sc2Cl)cs1)c1ccc(Br)s1	100	104*	3	-9	0	-11	5
O=C(CSc1ncc(-c2ccc(F)cc2)n1Cc1ccco1)Nc1ccc2c(c1)OCO2	90	85*	0	2	-1	4	62*
CCCCn1c(OC(=S)N(CC)CC)cc(C)nc1=S	.	-1	.	.	.	.	.
Cc1cc(C(=O)OCC(=O)NC2CCS(=O)(=O)C2)c2ccccc2n1 (centres undefined)	96	0	0	-8	-1	-17	.
Clc1ccc(/C=C\c2nccc3c2[nH]c2ccccc23)cc1	97	70*	12	-84	-6	-186	83*
COC(CNC(=O)[C@H](Cc1c[nH]c2ccccc12)NC1(C(=O)NCc2ccccc2)CCCCC1)OC	.	.	.	-1	.	-1	.

From PubChem
